The results in this text go back to PubChem BioAssay AID2685 (National Center for Advancing Translational Sciences (NCATS), 2010).

The structures appear in SMILES notation. Screen size: about 320,000 compounds; about 2,100 (0.66%) were called active. Roughly 53% stayed inconclusive and do not appear here. Calls follow the shape of the dose curve; as a rule, active = well fitted inhibition curve with a large enough effect in the signal ratio, with a control signal flat (not every such curve was filed as active); inconclusive = small, poorly fitted or top-dose-only effect, or effect the other way, or a change in a side signal; inactive = flat fitted curve, though single readings scatter; the % refers to the signal ratio. The full list was thinned out, with actives kept by preference.
Potency is read from the fitted curve at half-maximal effect.

The assay can be described thus: qHTS Assay for Lipid Storage Modulators in Drosophila S3 Cells.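 As to cell number change: cells counted by Cell Tracker Red CMTPX staining in the red channel.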 As to lipid storage change, negative = inhibition: % is scaled to controls: 0 for no effect and ±100 for the full control effect. The following applies: BODIPY lipid droplet fluorescence, 18-24 h, cells fed with added oleic acid; cell number change: measured here: cell count max response; series mostly up to 46.1 µM; lipid storage change, negative = inhibition: at the top concentration. Summed up:
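Drosophila S3 cells loaded with oleic acid (400 uM, as added) and compounds at several concentrations; lipid droplets imaged by 488-nm laser-scanning cytometry, 500–530 nm intensity and object ratio to cell channel. Percent activity normalized to 20 uM Triacsin C.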
(qHTS replaces the single test concentration by a dilution series.)
As for `Cc1ccc(OCCCCNC2CCCCC2)c(C)c1`, the compound was classed as inactive.

As for `CNC(=S)N/N=C/c1cn(Cc2ccc(F)cc2)c2ccccc12`, the “lipid storage change, negative = inhibition” value was 22.5% (inactive) and the cell number change was -3.02%.

Consider `CC(NC(=O)CN(C1CCCCC1)S(C)(=O)=O)c1ccccc1` (configuration not stated), for which the “lipid storage change, negative = inhibition” value was -21.2% (inactive) and the cell number change turned out to be -4.99%. As to `COC(=O)c1ccc2c(c1)C(C)(C)C(/C=C/c1ccc(O)cc1)=[N+]2C`, the Potency was 5.17 µM (active) and the cell number change is 1%. For `Cc1ccc(NC(=O)C2CCN(S(C)(=O)=O)CC2)cc1`, the “lipid storage change, negative = inhibition” value was -13.2% (inactive) and the cell number change was 1.04%. For the compound `COc1ccc(-c2cc(C(=O)N3CCN(c4ncccn4)CC3)c3ccccc3n2)c(OC)c1`, the call was inactive.

Take `CCN(CC)C(=O)C(Oc1ccc(S(=O)(=O)N2CCCC2)cc1[N+](=O)[O-])c1ccccc1` (configuration not stated): the “lipid storage change, negative = inhibition” value was -2.31% (inactive) and the cell number change stood at 3.42%. With `C=CCn1c(SCC(=O)O)nnc1-c1ccc(C(C)(C)C)cc1`, the “lipid storage change, negative = inhibition” value was -0.438% (inactive) and the cell number change was 5.05%. Turning to `CN(C)c1ccc(C=NCCC2(O)CCOC(C)(C)C2)cc1` (configuration not stated), the outcome was inactive and the cell number change was determined as 2.42%. Take `O=C(CSc1nnnn1C1CCCC1)NCc1ccc2c(c1)OCO2`: the result was inactive. With `CC(=O)N1CC(C)Sc2ccc(S(=O)(=O)NCCc3ccc(C)cc3)cc21` (configuration not stated), the Potency is 6.51 µM (active) and the cell number change turned out to be -15.2%.

In the case of `O=[N+]([O-])c1cc([N+](=O)[O-])c2n[nH]c(-c3ccccc3)c2c1`, the compound was classed as inactive and the cell number change is 17.9%. As for `NC(=O)CSc1nc(N)c2c3c(sc2n1)CCCCC3`, the compound was classed as inactive and the cell number change was -16.5%. For `CCOC(=O)C(C)(C)N(Cc1cccc(C)c1)S(=O)(=O)c1cccc([N+](=O)[O-])c1`, the call was inactive and the cell number change came out at -5.11%. As to `CN(C)S(=O)(=O)c1cccc(NC(=O)c2cncc(Br)c2)c1`, the “lipid storage change, negative = inhibition” value was 8.64% (inactive). For `COc1ccccc1/C=C/C(=O)OCC(=O)NCc1ccco1`, the “lipid storage change, negative = inhibition” value is 0.24% (inactive) and the cell number change came out at 4.89%. Turning to `CCOc1ccc(-c2cc(N3C(=O)Nc4ccccc4N3O)on2)cc1`, the Potency was 23.1 µM (active) and the cell number change was 24.4%.

With `COc1cccc(C2/C(=C(\O)c3c(C)nc4c(C)cccn34)C(=O)C(=O)N2CCCN(C)C)c1` (configuration not stated), the “lipid storage change, negative = inhibition” value was 6.42% (inactive) and the cell number change amounted to -2.27%. Consider `O=C(O)CCC(=O)N1CCc2cc(S(=O)(=O)NCc3ccc(Cl)cc3)ccc21`, for which the “lipid storage change, negative = inhibition” value is 2.28% (inactive). Take `CCc1cc(=O)oc2c(C)c(OC(C)C(=O)N3CCC[C@@H]3C(=O)O)ccc12` (some centres not stated): the “lipid storage change, negative = inhibition” value was -7.03% (inactive) and the cell number change came out at 15.4%. In the case of `CCc1c(C)sc(NC(=S)NC(C)C2CCCO2)c1C(=O)OC` (configuration not stated), the “lipid storage change, negative = inhibition” value is -1.69% (inactive) and the cell number change is 8%. For the compound `O=C1NC2(CCSC2)C(=O)N1CC(=O)N(Cc1ccccc1)C1CCS(=O)(=O)C1` (configuration not stated), the “lipid storage change, negative = inhibition” value was -0.0384% (inactive) and the cell number change was 1.14%.

For the compound `CCCS(=O)(=O)N1CCCC(C(=O)Oc2ccc(Cl)cc2)C1` (configuration not stated), the “lipid storage change, negative = inhibition” value was 4.15% (inactive) and the cell number change was 14%.

Consider `O=C(O)COc1ccc2oc3c(c2c1)CCCC3`, for which the call was inactive and the cell number change is 21.3%.

Take `CC(Sc1cnccn1)C(=O)O` (configuration not stated): the “lipid storage change, negative = inhibition” value was -23.4% (inactive) and the cell number change is -4.62%. Turning to `Cc1ccc(S(=O)(=O)Cc2cc(F)c([N+](=O)[O-])cc2[N+](=O)[O-])cc1`, the Potency is 0.411 µM (active) and the cell number change amounted to 20.1%. Regarding `CCC(C)(C)NC(=O)CN(C(=O)C(=O)Nc1ccc2c(c1)OCCO2)C1CC1`, the Potency is 1.16 µM (active) and the cell number change is -1.67%. Consider `CN(C)CCCNS(=O)(=O)c1ccc(N2CCN(Cc3ccc4c(c3)OCO4)CC2)c([N+](=O)[O-])c1`, for which the outcome was inactive and the cell number change was -3.81%.

As for `CN(C)c1ccc(C(=O)N2CCCC(CCC(=O)N3CCN(c4ccccn4)CC3)C2)cc1` (configuration not stated), the “lipid storage change, negative = inhibition” value was -21.3% (inactive) and the cell number change stood at -25.3%. On to `C=CCn1c(C)cc(C(=O)COC(=O)c2ccc(N)c([N+](=O)[O-])c2)c1C`, for which the “lipid storage change, negative = inhibition” value was 13.4% (inactive) and the cell number change was 5.39%. As to `COc1cc(/C=C/C(=O)NC2CCCCC2)cc(OC)c1OC`, the call was inactive and the cell number change was determined as 1.65%. Consider `O=C1NC(=S)N/C1=C\c1ccc(N2CCOCC2)cc1`, for which the “lipid storage change, negative = inhibition” value was -7.79% (inactive). Consider `CS(=O)(=O)c1ccc2sc(NC(=O)c3cc4ccccc4o3)nc2c1`, for which the “lipid storage change, negative = inhibition” value was -10.4% (inactive) and the cell number change is -15.1%. `O=C(c1ccccc1)N1CCN(C2CCCCCC2)CC1`: the Potency was 25.9 µM (active) and the cell number change was -3.45%.

Consider `CC(C)=CCCC(C)CN(C)CCc1ccccn1` (configuration not stated), for which the Potency was 18.4 µM (active) and the cell number change was -0.762%.

For `COc1cc(C=O)ccc1OC(=O)c1ccncc1`, the outcome was inactive and the cell number change is -18.5%. As for `Cc1ccc(/C=N/NC(=O)Cc2c(F)cccc2Cl)s1`, the compound was classed as inactive and the cell number change was 13.4%.

For `CC(C)(C)NC(=O)CCc1nnc(Cc2c[nH]c3ccccc23)o1`, the “lipid storage change, negative = inhibition” value is 21.4% (inactive) and the cell number change was determined as -0.239%.

`CN(C)c1cccc(C(=O)Nc2nc3ccccc3[nH]2)c1`: the Potency is 14.6 µM (active) and the cell number change was -3.6%.

As for `O=C(OCc1nc(-c2ccccc2Cl)no1)c1ccco1`, the “lipid storage change, negative = inhibition” value was 27% (inactive) and the cell number change was 1%.

On to `CCO[C@H]1OC(C(=O)N2CCN(Cc3ccccc3)CC2)=C[C@@H](C2CCCCC2)[C@@H]1CCCO`, for which the Potency was 20.6 µM (active) and the cell number change amounted to -29.1%. As for `O=C(CSc1ncnc2c1nnn2Cc1ccccc1)NC1CCCCC1`, the “lipid storage change, negative = inhibition” value is -3.24% (inactive) and the cell number change turned out to be -19.4%. Regarding `NC(=O)N/N=C(/CCCCCC/C(=N\NC(N)=O)c1ccccc1)c1ccccc1`, the “lipid storage change, negative = inhibition” value is -11.9% (inactive) and the cell number change was 2.15%. With `O=C(CCc1nc2ccccc2c(=O)[nH]1)NCCN1C(=O)S/C(=C\c2ccc(Cl)cc2Cl)C1=O`, the “lipid storage change, negative = inhibition” value was -29.4% (inactive) and the cell number change turned out to be 1.43%. Consider `CCOC(=O)c1cc(CC)sc1/N=C/c1c(O)ccc2ccccc12`, for which the “lipid storage change, negative = inhibition” value is 21.6% (inactive) and the cell number change was 1.95%. Take `CCCN(CCC)CCCNC(=O)c1cn(CC)c2ccc(S(=O)(=O)N3CCOCC3)cc2c1=O`: the outcome was inactive and the cell number change was 5.34%. For the compound `CN(C)S(=O)(=O)N1CCN(C(=O)c2ccccc2Cl)CC1`, the compound was classed as inactive.
